Measurements from the supplement of paper PMC11732987, “Enantioselective OTUD7B fragment discovery through chemoproteomics screening and high-throughput optimisation” (Communications Chemistry, 2025).

Tests used:
Assay in all cases: log2 ratio of Biotin-Ahx-Ub-VS probe labelling (fragment/DMSO); higher = less target engagement (more negative = stronger competition), active = hit call of the paper (q ≤ 0.05, log2 ratio ≤ -1)
Conditions in all cases: compound concentration: 200 uM; treatment time: 3 h
[1] = molecular target: T1, USP42 (UniProt Q9H9J4)
T1 sequence (whole entry): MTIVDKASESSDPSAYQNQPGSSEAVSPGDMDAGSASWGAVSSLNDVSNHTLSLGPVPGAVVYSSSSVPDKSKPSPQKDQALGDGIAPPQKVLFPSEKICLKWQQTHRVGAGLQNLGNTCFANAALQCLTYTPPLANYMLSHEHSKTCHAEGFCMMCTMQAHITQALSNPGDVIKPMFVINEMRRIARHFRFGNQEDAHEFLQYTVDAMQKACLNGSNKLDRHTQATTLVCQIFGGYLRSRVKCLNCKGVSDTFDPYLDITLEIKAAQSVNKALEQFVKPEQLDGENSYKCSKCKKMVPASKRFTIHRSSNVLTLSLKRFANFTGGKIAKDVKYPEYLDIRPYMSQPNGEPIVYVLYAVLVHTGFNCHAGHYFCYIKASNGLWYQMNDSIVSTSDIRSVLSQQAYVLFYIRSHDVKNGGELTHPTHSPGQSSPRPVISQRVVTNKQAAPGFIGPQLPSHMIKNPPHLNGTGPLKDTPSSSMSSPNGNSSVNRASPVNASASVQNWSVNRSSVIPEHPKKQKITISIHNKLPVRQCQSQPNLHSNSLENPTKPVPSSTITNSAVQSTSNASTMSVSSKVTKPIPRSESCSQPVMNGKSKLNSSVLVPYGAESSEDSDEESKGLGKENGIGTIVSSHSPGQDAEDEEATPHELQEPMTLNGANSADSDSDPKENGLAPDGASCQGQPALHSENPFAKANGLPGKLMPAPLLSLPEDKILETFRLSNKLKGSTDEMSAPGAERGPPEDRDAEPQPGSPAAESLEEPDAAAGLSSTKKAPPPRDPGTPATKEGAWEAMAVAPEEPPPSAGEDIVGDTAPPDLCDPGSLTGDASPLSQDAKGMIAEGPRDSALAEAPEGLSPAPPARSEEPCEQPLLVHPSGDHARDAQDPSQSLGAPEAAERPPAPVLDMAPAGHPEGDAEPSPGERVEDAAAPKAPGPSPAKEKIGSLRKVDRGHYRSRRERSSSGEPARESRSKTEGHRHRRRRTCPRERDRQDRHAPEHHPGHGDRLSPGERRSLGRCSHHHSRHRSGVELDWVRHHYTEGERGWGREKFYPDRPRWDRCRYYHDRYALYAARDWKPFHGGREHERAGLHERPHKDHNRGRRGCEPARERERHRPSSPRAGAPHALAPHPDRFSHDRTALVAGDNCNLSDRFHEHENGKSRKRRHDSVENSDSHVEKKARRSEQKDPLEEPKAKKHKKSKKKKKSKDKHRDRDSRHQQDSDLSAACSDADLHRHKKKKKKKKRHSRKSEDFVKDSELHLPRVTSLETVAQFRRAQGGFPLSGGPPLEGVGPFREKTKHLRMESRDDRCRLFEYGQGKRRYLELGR
Procedure, shortened: (§1)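 Triplicate samples of HEK293T lysate, 495 µg each, received fragment at 200 µM or vehicle for 3 h, followed by Biotin-Ahx-Ub-VS (0.5 µM final) for 1 h. After NeutrAvidin enrichment of labelled DUBs and LysC/trypsin digestion, peptides were run by diaPASEF LC-MS/MS. The values are average log2 fragment/vehicle ratios from global-median-normalised Spectronaut label-free quantities, tested by unpaired t-test on proteins having ≥2 unique peptides.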

[2] = molecular target: USP46 (UniProt P62068)
USP46, sequence (P62068 whole entry): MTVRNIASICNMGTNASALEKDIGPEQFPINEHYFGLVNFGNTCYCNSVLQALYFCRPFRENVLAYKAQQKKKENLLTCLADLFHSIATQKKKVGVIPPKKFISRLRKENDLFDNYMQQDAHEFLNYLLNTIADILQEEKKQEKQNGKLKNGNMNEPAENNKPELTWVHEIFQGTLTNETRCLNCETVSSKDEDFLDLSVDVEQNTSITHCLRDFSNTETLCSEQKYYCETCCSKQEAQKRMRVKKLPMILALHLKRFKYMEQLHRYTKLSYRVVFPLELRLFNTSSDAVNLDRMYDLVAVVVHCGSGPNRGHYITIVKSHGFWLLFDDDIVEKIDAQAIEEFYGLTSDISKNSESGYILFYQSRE
Procedure, shortened: as §1

[3] = molecular target: T2, USP47 (UniProt Q96K76)
T2 sequence (whole entry): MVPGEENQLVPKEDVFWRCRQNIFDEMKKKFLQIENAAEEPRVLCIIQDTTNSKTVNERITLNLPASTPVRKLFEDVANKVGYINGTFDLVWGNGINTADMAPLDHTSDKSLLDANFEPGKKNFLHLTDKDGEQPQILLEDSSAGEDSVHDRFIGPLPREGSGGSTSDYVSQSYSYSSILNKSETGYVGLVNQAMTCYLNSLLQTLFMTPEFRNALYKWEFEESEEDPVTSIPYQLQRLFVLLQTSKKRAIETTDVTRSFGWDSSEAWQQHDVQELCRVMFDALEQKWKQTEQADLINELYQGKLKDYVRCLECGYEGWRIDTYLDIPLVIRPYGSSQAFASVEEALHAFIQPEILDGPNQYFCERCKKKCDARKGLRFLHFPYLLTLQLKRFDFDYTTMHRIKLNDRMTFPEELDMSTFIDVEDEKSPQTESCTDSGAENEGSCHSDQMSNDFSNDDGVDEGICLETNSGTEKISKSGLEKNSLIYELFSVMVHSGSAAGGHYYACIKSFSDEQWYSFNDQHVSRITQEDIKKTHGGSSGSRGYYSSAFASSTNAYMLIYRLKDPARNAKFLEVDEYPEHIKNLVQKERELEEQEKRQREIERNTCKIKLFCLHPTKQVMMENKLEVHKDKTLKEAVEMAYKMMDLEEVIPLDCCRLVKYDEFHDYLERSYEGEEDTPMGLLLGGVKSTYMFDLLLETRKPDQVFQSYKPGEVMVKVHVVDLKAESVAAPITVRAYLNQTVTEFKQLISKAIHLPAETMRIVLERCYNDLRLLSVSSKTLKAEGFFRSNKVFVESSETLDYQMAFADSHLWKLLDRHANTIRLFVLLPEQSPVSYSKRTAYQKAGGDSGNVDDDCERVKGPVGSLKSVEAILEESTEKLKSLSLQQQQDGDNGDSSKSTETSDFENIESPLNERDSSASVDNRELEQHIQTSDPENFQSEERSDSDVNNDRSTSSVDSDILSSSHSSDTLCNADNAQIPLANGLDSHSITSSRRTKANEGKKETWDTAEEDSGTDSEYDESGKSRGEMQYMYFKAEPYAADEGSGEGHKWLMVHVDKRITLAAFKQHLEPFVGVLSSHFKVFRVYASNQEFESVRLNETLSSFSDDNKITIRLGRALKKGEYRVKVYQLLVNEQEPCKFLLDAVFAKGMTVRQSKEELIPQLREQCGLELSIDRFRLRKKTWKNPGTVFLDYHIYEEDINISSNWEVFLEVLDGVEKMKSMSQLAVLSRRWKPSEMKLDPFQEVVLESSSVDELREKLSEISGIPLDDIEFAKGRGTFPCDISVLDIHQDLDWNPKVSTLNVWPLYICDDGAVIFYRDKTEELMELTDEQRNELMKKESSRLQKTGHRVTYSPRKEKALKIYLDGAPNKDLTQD
Procedure, shortened: as §1

[4] = molecular target: T3, USP48 (UniProt Q86UV5)
T3 sequence (whole entry): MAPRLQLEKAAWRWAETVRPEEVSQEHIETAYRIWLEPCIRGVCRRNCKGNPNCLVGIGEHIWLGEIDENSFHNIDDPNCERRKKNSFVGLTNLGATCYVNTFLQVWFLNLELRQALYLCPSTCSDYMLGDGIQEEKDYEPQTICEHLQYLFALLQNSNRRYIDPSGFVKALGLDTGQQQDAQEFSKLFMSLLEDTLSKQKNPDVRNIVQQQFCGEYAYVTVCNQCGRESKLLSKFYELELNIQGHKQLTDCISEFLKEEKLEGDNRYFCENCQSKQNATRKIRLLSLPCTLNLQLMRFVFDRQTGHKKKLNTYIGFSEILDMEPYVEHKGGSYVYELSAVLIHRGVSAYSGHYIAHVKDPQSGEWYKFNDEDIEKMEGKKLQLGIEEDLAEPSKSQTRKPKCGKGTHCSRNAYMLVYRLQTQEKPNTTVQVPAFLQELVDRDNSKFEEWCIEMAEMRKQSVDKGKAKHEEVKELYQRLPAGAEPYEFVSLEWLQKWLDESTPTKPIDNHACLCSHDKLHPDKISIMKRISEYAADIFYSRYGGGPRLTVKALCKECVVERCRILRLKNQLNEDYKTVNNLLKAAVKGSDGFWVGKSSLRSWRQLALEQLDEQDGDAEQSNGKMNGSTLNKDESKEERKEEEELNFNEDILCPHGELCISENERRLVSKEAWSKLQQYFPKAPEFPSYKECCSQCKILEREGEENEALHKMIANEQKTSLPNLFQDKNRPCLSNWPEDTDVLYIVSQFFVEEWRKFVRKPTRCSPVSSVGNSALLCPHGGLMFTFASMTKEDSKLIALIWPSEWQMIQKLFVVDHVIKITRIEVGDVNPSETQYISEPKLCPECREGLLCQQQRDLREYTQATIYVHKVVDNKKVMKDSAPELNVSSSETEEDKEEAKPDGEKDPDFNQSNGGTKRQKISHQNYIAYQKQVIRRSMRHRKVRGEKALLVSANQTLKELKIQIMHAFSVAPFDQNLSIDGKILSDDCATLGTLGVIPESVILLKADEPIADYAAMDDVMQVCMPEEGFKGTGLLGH
Procedure, shortened: as §1

[5] = molecular target: T4, USP5 (UniProt P45974)
T4 sequence (whole entry): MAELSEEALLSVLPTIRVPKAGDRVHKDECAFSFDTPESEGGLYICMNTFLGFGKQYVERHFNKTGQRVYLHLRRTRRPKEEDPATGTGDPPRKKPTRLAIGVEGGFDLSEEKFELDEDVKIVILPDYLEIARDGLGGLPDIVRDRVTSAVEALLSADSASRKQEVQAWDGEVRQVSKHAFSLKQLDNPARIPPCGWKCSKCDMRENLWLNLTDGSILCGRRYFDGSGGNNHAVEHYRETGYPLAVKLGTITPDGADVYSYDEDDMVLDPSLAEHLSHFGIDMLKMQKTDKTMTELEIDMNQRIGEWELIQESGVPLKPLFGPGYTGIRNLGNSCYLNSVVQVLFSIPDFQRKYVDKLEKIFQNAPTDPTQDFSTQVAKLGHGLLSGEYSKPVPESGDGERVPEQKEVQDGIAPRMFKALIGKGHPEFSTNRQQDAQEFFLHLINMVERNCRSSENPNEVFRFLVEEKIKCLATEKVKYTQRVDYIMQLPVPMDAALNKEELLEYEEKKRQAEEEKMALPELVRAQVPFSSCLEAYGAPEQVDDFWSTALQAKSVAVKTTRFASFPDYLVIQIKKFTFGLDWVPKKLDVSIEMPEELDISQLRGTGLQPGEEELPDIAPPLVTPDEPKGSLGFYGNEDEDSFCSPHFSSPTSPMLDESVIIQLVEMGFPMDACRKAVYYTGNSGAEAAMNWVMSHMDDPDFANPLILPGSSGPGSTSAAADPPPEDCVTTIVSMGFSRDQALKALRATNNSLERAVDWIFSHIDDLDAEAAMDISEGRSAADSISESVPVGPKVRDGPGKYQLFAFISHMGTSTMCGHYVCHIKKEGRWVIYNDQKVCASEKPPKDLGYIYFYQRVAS
Procedure, shortened: as §1

[6] = molecular target: USP54 (UniProt Q70EL1)
Procedure, shortened: as §1

[7] = molecular target: USP7 (UniProt Q93009)
USP7, sequence (Q93009 whole entry, looked up): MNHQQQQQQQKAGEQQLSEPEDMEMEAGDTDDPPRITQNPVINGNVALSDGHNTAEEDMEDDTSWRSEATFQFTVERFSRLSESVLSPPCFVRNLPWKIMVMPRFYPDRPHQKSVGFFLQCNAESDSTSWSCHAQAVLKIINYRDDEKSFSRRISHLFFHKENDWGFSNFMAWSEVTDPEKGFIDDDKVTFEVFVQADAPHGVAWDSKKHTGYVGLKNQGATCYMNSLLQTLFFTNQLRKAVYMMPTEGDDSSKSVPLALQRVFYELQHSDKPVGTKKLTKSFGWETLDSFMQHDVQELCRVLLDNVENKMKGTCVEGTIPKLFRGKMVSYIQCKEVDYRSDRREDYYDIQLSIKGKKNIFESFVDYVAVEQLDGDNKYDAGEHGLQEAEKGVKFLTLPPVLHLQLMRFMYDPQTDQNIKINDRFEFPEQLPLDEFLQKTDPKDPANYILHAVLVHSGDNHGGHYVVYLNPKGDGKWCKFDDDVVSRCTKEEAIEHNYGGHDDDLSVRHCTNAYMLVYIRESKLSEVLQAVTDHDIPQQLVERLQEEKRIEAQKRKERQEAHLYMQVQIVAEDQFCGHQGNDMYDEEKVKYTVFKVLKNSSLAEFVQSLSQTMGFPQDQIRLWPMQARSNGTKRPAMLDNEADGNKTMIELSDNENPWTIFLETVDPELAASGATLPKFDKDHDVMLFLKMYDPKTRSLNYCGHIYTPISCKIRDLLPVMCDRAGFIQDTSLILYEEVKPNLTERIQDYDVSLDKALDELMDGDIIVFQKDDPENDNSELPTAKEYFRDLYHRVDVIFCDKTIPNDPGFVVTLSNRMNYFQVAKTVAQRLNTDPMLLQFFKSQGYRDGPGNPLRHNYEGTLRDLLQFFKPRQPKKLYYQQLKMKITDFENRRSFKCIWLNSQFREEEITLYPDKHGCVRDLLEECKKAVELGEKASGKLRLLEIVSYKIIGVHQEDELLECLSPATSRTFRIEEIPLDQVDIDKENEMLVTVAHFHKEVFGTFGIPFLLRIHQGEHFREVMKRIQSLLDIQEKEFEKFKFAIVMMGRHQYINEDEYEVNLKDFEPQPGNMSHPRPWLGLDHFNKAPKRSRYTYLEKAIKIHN
Procedure, shortened: as §1

[8] = molecular target: T5, USP8 (UniProt P40818)
T5 sequence (whole entry): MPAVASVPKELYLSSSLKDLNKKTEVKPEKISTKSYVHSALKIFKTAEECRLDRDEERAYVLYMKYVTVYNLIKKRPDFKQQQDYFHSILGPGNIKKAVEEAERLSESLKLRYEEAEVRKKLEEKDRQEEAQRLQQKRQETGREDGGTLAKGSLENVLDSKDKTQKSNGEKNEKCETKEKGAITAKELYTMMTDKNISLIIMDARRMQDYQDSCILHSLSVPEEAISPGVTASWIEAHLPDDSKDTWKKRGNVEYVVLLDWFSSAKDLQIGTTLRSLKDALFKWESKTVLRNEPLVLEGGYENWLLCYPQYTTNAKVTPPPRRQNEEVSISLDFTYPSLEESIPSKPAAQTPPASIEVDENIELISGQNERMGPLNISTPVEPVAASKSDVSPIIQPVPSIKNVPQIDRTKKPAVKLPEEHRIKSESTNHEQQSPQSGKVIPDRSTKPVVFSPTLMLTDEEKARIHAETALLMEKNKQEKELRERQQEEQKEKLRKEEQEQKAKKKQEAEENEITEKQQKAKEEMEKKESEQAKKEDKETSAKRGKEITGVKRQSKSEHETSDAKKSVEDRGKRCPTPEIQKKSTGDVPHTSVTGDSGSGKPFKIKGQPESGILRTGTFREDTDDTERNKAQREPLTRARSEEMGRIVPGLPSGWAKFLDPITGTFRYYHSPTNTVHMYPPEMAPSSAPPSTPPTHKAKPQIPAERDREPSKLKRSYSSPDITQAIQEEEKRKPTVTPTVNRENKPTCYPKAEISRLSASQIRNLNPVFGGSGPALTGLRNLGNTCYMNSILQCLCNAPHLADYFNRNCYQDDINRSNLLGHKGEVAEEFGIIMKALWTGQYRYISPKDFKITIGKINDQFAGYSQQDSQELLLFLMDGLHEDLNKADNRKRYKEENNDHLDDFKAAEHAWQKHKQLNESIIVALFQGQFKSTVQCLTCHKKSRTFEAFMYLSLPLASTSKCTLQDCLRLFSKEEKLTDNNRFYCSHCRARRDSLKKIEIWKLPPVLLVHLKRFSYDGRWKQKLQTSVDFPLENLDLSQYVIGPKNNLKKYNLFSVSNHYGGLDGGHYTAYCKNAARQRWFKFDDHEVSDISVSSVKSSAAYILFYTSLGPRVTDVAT
Procedure, shortened: as §1

[9] = molecular target: USP9X (UniProt Q93008)
USP9X, sequence (Q93008 whole entry): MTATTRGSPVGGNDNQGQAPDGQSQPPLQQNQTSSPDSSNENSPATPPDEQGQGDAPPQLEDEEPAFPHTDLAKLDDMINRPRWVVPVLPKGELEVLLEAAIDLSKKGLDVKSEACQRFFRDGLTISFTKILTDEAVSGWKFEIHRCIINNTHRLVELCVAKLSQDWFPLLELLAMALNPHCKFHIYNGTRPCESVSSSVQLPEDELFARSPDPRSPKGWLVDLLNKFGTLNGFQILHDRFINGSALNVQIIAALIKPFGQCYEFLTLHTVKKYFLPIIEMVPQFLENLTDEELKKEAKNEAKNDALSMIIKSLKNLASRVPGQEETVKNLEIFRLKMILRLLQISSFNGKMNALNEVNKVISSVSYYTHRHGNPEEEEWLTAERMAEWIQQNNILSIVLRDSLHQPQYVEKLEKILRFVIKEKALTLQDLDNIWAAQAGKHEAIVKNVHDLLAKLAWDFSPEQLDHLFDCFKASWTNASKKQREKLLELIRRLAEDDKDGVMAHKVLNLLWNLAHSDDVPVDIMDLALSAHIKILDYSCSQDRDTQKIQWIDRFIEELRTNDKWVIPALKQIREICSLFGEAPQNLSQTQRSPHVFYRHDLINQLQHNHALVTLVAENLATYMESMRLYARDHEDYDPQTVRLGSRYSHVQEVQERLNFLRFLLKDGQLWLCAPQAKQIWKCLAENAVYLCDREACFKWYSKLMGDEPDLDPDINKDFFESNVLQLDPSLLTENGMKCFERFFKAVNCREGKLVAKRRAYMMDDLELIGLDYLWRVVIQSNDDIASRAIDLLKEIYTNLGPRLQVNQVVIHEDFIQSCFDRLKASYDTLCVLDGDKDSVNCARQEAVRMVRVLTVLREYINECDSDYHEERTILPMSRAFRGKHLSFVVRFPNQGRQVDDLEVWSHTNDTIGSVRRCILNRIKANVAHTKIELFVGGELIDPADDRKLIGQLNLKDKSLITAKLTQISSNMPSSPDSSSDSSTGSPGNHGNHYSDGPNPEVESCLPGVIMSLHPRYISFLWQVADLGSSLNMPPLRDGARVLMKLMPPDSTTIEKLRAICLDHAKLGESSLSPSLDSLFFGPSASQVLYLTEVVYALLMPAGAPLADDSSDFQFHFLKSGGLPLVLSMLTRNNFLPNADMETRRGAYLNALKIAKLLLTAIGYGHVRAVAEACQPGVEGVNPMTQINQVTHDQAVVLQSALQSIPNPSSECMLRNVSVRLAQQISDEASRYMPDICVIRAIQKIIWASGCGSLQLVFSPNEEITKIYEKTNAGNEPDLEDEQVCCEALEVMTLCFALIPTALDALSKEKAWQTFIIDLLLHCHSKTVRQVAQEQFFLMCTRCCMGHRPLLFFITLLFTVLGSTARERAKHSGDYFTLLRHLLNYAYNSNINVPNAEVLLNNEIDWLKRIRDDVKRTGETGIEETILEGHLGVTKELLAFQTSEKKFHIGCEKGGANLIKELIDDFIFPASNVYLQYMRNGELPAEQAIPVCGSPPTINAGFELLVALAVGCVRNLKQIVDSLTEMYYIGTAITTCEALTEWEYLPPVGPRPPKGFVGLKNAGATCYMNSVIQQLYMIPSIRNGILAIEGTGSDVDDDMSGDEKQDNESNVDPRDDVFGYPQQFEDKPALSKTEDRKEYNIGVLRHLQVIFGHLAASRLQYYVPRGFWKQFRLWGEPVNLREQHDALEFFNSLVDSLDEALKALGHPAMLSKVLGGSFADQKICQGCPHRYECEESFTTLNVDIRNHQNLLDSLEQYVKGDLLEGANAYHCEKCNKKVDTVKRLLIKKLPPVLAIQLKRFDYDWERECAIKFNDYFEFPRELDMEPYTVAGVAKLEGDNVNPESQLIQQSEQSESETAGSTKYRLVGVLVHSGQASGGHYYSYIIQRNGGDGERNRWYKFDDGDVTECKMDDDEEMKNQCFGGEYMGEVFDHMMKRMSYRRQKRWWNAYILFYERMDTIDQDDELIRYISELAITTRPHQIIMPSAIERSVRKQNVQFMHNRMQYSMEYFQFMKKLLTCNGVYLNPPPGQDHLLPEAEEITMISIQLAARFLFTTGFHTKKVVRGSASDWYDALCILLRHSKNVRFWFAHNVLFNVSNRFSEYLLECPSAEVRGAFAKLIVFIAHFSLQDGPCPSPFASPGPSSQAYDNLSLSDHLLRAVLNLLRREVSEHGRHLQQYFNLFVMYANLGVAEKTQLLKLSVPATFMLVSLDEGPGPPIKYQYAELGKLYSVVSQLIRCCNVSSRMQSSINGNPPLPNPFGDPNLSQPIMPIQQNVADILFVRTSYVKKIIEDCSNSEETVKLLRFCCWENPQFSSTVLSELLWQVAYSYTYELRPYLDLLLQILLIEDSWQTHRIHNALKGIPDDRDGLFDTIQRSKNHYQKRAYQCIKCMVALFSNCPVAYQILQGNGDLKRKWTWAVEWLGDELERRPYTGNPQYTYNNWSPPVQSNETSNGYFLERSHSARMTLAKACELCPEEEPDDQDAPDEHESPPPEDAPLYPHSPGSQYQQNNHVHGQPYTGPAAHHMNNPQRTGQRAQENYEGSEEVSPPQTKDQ
Procedure, shortened: as §1

[10] = molecular target: UniProt O00487
UniProt O00487, sequence (O00487 whole entry): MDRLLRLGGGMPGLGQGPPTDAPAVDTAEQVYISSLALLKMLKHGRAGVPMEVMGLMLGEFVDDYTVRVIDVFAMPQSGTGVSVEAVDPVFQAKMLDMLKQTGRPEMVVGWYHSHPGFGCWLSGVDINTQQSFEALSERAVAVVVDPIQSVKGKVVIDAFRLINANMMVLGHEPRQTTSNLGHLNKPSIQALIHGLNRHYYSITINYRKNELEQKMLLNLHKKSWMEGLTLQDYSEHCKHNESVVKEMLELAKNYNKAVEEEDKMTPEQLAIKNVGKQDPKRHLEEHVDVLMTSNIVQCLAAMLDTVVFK
Procedure, shortened: as §1

Measured: log2 ratio of Biotin-Ahx-Ub-VS probe labelling

CCN(C(=O)CCl)C1CCCCC1
inactive: [1] 0.177 | [2] -0.202 | [3] -0.157 | [4] -0.238 | [5] 0.443 | [6] 0.0425 | [7] -0.372 | [8] 0.0715 | [9] -0.0791 | [10] 0.0502
